Screening data as filed in PubChem BioAssay.
TDP1 cell noCPT – qHTS for Inhibitors of human tyrosyl-DNA phosphodiesterase 1 (TDP1): qHTS in cells in absence of CPT; DT40 Tdp1-/- hTDP1 cells, no CPT, ATP luminescence, 48 h; Potency, µM (doses to about 46.2 µM), actives largely listed as inhibitors; 420,000 compounds, 15% hits; AID 686978, 2013; further: nearly all actives have a fitted effect of over 55% in size
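Readout: luminescence from CellTiter-Glo after 30 min in the dark at RT. Cells: DT40 Tdp1-/- with stable hTDP1, 400/well. Exposure: compounds alone, ≥48 hr, 37 °C.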
DT40 TDP1 CPT – growth inhibition of DT40 Tdp1-/-;hTDP1 cells with camptothecin (screen for TDP1 inhibitors); Potency, µM (top dose mostly 46.2 µM), most hits filed as inhibitors; chicken DT40 Tdp1-/-;hTDP1 cells + 20 nM CPT, ATP luminescence, 48 h; 420,000 compounds, 12% hits; further: nearly all actives have a fitted effect of over 55% in size
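Cell growth measured by CellTiter-Glo luminescence after a minimum 48 h, 37 C compound exposure with 20 nM CPT in Tdp1-knockout DT40 cells stably expressing hTDP1, seeded 400/well; qHTS titration format.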
HT1080-NT tox – kills 2HG-producing HT-1080-NT fibrosarcoma cells | HT-1080-NT fibrosarcoma viability, CellTiter-Glo ATP luminescence, 48 h | Potency, µM (series often up to 46.1 µM), actives largely listed as cytotoxic | 360,000 compounds, 1.6% hits;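 further: NT is the 2HG producing partner of a matched IDH1 knockdown line; nearly all actives have a fitted effect of over 55% in size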
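A 48-hour cytotoxicity screen used HT-1080-NT cells plated 2 hours before compound delivery. ATP-based CellTiter-Glo luminescence measured viability, normalized to DMSO and no-cell controls.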
IL-1B inflam inh – inhibitors of inflammasome signaling (IL-1 beta secretion) | THP-1 LPS/ATP IL-1B secretion, AlphaLISA, 16 h; active compounds read low | activity change, % at 57.5 µM | 360,000 compounds, 4.7% hits | AID 743279; in the data active means activity change below about -50%; inconclusive means mostly about -30% to -49%
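Secreted IL-1B measured by AlphaLISA bead assay after 16 h compound exposure of THP-1 cells; compounds (final up to 57.5 uM) added 1 h before LPS (250 ng/mL) and ATP (1.25 mM) stimulation; lower signal means less secretion.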
ALOX12 inh – blocks human arachidonate 12S-lipoxygenase; P18054; purified 12hLO, xylenol orange hydroperoxide absorbance; Potency, µM (series often up to 108 µM), hits mostly inhibitors; 580,000 compounds, 1.1% hits; AID 1671190
Target sequence (P18054 whole entry, looked up): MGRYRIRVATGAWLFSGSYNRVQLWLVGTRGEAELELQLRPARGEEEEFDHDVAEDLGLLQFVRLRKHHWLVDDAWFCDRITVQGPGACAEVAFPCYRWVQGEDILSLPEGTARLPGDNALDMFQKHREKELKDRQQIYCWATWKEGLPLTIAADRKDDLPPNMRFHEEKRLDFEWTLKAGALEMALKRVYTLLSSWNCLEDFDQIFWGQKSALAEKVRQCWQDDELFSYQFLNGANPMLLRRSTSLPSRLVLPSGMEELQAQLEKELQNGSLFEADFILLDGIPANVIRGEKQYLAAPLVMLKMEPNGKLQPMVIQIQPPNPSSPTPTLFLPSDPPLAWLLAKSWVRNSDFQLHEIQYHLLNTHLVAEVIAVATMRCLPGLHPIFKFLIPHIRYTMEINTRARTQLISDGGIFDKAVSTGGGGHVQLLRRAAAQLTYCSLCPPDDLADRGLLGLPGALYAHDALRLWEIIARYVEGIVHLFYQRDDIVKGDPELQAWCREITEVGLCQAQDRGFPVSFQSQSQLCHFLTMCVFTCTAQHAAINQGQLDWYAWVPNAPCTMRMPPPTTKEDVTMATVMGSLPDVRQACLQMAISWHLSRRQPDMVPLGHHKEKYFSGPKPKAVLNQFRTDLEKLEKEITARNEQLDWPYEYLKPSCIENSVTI
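Purified human 12hLO (150 nM final) in 25 mM Hepes, 0.01% Triton X-100, pH 7.0 was preincubated 15 min at room temperature with compound. Then 40 uM arachidonic acid was added, 30 min. Hydroperoxide was read by Fe-XO absorbance ratio 573/405 nm.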
HT1080 IDH1KD tx – kills HT-1080 cells with IDH1 knockdown. Potency, µM (series often up to 46.1 µM), actives largely listed as cytotoxic. HT-1080 IDH1 knockdown viability, ATP luminescence, 48 h. AID 686971. 360,000 compounds, 2% hits
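In this qHTS, HT-1080 cells depleted of IDH1 are exposed for 48 h at 37 °C to compound titrations. Toxicity is scored from CellTiter-Glo luminescence, with DMSO as full viability and medium alone as none.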
Each line names hits and unclear results; the compound was inactive in the other large screens. This is one part of a sample in which hits are shown more often than they occur. Unless noted, the call rests on the fitted dose curve; in most records, active means well fitted curve in the direction sought with a large enough effect; inconclusive means small, poorly fitted or top-dose-only effect, or another doubt; inactive means no such curve, though single readings can be large; an effect the other way counts as inactive or inconclusive.

Cc1cc(C)c(-c2csc(NC(=O)C3=COCCO3)n2)c(C)c1	DT40 TDP1 CPT inconclusive, IL-1B inflam inh inconclusive
COc1ccc(S(=O)(=O)N2CCOCC2)cc1NC(=O)CN1CCC(Cc2ccccc2)CC1	TDP1 cell noCPT 16.4µM, DT40 TDP1 CPT 16.4µM
COc1ccc(-c2csc(NC(=O)C3=COCCO3)n2)cc1OC	TDP1 cell noCPT inconclusive, DT40 TDP1 CPT inconclusive, IL-1B inflam inh inconclusive
CCc1ccc(-c2csc(NC(=O)C3=COCCO3)n2)cc1	TDP1 cell noCPT inconclusive, DT40 TDP1 CPT 12µM
COc1cc(/C=N/NC(=O)COc2ccc([N+](=O)[O-])cc2)ccc1OCC(=O)N1CCOCC1	TDP1 cell noCPT 16.4µM
Cc1cc(C)nc(SSc2nc(C)cc(C)n2)n1	TDP1 cell noCPT inconclusive, DT40 TDP1 CPT inconclusive, HT1080-NT tox inconclusive, HT1080 IDH1KD tx inconclusive
Cc1cccc(OCCc2noc(C3CNC3)n2)c1	none (no result: TDP1 cell noCPT, DT40 TDP1 CPT, HT1080-NT tox, IL-1B inflam inh, HT1080 IDH1KD tx)
CCC(C(=O)NCCC(C)C)N(C(=O)Cn1nnc(-c2ccc(C)cc2)n1)c1cccc(O)c1 (configuration not stated)	TDP1 cell noCPT 16.4µM, DT40 TDP1 CPT inconclusive (no result: HT1080-NT tox, IL-1B inflam inh, HT1080 IDH1KD tx)
Nc1c(C(=O)NCc2ccco2)c2nc3ccccc3nc2n1CCc1ccccc1	TDP1 cell noCPT inconclusive, DT40 TDP1 CPT inconclusive, HT1080-NT tox inconclusive, IL-1B inflam inh -57, ALOX12 inh inconclusive
Cc1ccc2nc3n(c(=O)c2c1)-c1ccc(Cl)cc1C(=O)NC3Cc1ccccc1 (configuration not stated)	none (no result: TDP1 cell noCPT, DT40 TDP1 CPT, HT1080-NT tox, IL-1B inflam inh, HT1080 IDH1KD tx)
[O-][N+](=Cc1ccccc1)c1ccc(Cl)cc1	TDP1 cell noCPT 20.6µM, DT40 TDP1 CPT 6.51µM
Cc1nc(N2CCC(C(=O)NC3CCc4ccccc43)CC2)cc(C(F)(F)F)n1 (configuration not stated)	none (no result: TDP1 cell noCPT, DT40 TDP1 CPT, HT1080-NT tox, IL-1B inflam inh, HT1080 IDH1KD tx)
CCNc1ncc2nc(-c3ccc(F)cc3)c(=O)n(Cc3ccc(F)cc3)c2n1	ALOX12 inh inconclusive (no result: HT1080-NT tox, IL-1B inflam inh, HT1080 IDH1KD tx)
O=C(C[C@@H]1C/C=C/CC[C@@H](Cc2ccc(F)cc2)C(=O)OC[C@H](Cc2ccccc2)NC1=O)N[C@H](CO)Cc1ccccc1	TDP1 cell noCPT 5.2µM, DT40 TDP1 CPT 9.2µM, HT1080-NT tox inconclusive, ALOX12 inh inconclusive, HT1080 IDH1KD tx inconclusive
COc1ccccc1NS(=O)(=O)c1cc(NC(=O)c2cccs2)ccc1N1CCCCC1	TDP1 cell noCPT 14.6µM, DT40 TDP1 CPT 16.4µM
CCOc1cc(N2CCOCC2)c(OCC)cc1NC(=O)c1ccccc1	TDP1 cell noCPT 16.4µM, DT40 TDP1 CPT 20.6µM
Cc1ccc(-n2nc3ccc(NC(=O)c4cccc([N+](=O)[O-])c4C)cc3n2)cc1	TDP1 cell noCPT inconclusive, HT1080-NT tox inconclusive, HT1080 IDH1KD tx inconclusive
CC(=O)c1cc(CN2CCCn3nc(CNC(=O)C4CCC4)cc3C2)cs1	none (no result: TDP1 cell noCPT, DT40 TDP1 CPT, HT1080-NT tox, IL-1B inflam inh, HT1080 IDH1KD tx)
O=C(Nc1ccc(NC(=O)c2cccs2)cc1)c1ccc2c(c1)OCO2	DT40 TDP1 CPT inconclusive, HT1080-NT tox inconclusive, HT1080 IDH1KD tx 11.6µM
Cc1ccccc1-c1cc(-c2ccc(=O)[nH]c2)c2cncn2c1	none (no result: TDP1 cell noCPT, DT40 TDP1 CPT, HT1080-NT tox, IL-1B inflam inh, HT1080 IDH1KD tx)
COc1cccc(CN(C)CC(O)COc2c(C)cccc2C)c1OC (configuration not stated)	none (no result: TDP1 cell noCPT, DT40 TDP1 CPT, HT1080-NT tox, IL-1B inflam inh, HT1080 IDH1KD tx)
CCN1C(Nc2ccccc2)=NC[C@@H]1Cc1ccccc1	DT40 TDP1 CPT inconclusive
CC(C)=CC(=O)OCc1cc([N+](=O)[O-])cc2c1OCOC2	IL-1B inflam inh -53
